Assay results: PubChem BioAssay (NCI)
Several values for one entry are separate records, joined by “and”; a condition that tells them apart may be missing. Identical values can stand only once. The panel holds about 83,000 compounds, 20% with a hit somewhere; the sample as a whole holds those more often.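 Values shown are percent growth following 48 h exposure of cells in 96-well plates to a single concentration of compound; below 10 was considered active.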 Activity calls are given as the source filed them.

The compounds below were run on MDA-MB-468 breast (assay: NCI-60 one-dose screen, 48 h (100 = growth as untreated, 0 = no growth, -100 = all killed)). Conditions: 10 µM unless noted.

Which growth does the source give for CCN1CCN(c2nc(NNC(=O)c3ccc(OC)cc3)nc(N3CCN(C(c4ccccc4)c4ccccc4)CC3)n2)CC1 here?
Its growth is 10.7% (inactive).

With Fc1ccc2c(CN3CCO[C@H](COc4cccc(Cl)c4)C3)c[nH]c2c1 as the compound, how does the growth read?
The growth was -38.7% (active).

With CC(C)OC1=C(Cl)C(=O)c2ccccc2C1=O as the compound, how does the growth read?
Its growth is 69.1% (inactive).

Which growth does the source give for O=C1OC(C(O)C(O)CO)C(O)=C1O (stereo not given) here?
Its growth is 88.7% (inactive) and 117% (inactive).

With CN1CCN(c2nc(NCCCNc3ccnc4cc(Cl)ccc34)c3ccccc3n2)CC1 as the compound, how does the growth read?
The growth was 54.6% (inactive).

With ClC(Cl)c1nc(-c2cccs2)n2nc(-c3ccccc3)cc2n1 as the compound, how does the growth read?
Its growth is -56.4% (active).

Cc1cccc(C[C@H](NC(=O)Nc2ccc(C)cc2F)C(=O)N[C@@H]2C(=O)N3C[C@H](O)C[C@H]3C(=O)N3CCN(C)C[C@H]3C(=O)N[C@@H](C)C(=O)N3C[C@H](C)C[C@H]3C(=O)O[C@H]2C)c1 was tested. Which growth did it give?
Its growth is 6.46% (active).

How did the growth turn out when O=S(=O)(NCCNc1nccc(-c2c(-c3cccc(O)c3)nc3occn23)n1)c1ccccc1 was run?
Its growth is 88.4% (inactive).

With O=C1CSC(c2ccc(O)cc2)N1c1nnc(Cn2cnnc2)o1 (stereo not given) as the compound, how does the growth read?
The growth was 48% (inactive).

For Fc1ccc(-c2nnc(-c3c(-c4ccc(F)cc4)nc4ncccn34)o2)cc1, which growth is on record?
Its growth is 88.7% (inactive).

Which growth does the source give for Nc1c(C(=O)Nc2cccc(Cl)c2)sc2ncc(Br)cc12 here?
The growth was 94.1% (inactive).

C/C=C/C1OC23CCCCC2C(C#N)(C(=N)O3)C1(C#N)C#N (stereo not given) was tested. Which growth did it give?
The growth was 77.7% (inactive).

Nc1nc(-c2ccccc2Cl)cc(-c2ccc(Cl)cc2Cl)n1 was tested. Which growth did it give?
Its growth is 18.6% (inactive).

With C=C1CCC2C(C)(COC(=O)CC)C(OC(=O)CC)CCC2(C)C1C/C=C1/C(=O)OCC1OC(=O)CC (stereo not given) as the compound, how does the growth read?
Its growth is -48.5% (active).

How did the growth turn out when Cc1cc(O)c(C2=NN(c3ccc(S(N)(=O)=O)cc3)C(c3ccc(N(C)C)cc3)C2)c(C)c1Cl (stereo not given) was run?
The growth was 91.1% (inactive).

How did the growth turn out when O=C(CCCl)OCCOc1ccccc1 was run?
The growth was 107% (inactive).

COC(=O)c1c2c(c(C)[n+]([O-])c1C)C(=O)C(NCc1ccccc1)=CC2=O was tested. Which growth did it give?
The growth was -31.8% (active).

Which growth does the source give for O=C1/C(=C\c2ccccc2)CN(C(=O)c2ccccc2)C/C1=C\c1ccccc1 here?
The growth was -48.6% (active).

For COc1cc(-c2nc3cc(Cl)c(Cl)cc3[nH]2)ccc1OCC(=O)N=Nc1c(O)[nH]c2ccc([N+](=O)[O-])cc12, which growth is on record?
Its growth is 4.59% (active).

How did the growth turn out when CN[C@@H]1C(OC2[C@H](O[C@H]3[C@H](O)[C@@H](O)[C@H](N=C(N)N)[C@@H](O)[C@@H]3N=C(N)N)OC(C)[C@]2(O)CO)OC(CO)C(O)C1O (stereo not given in full) was run?
Its growth is 108% (inactive).

Which growth does the source give for CCCC1CCC(=C2C(=O)CCC2=O)O1 (stereo not given) here?
Its growth is 88.7% (inactive).

With O=[N+]([O-])c1cccc(-c2nc3sccn3c2-c2ccnc(NCCCNS(=O)(=O)c3ccc(F)cc3)n2)c1 as the compound, how does the growth read?
Its growth is -8.54% (active).

With CCN(CC)CCC(CNc1c(C)cnc2cc(Cl)ccc12)c1ccc(Cl)c(Cl)c1 (stereo not given) as the compound, how does the growth read?
The growth was 18.5% (inactive).

With N#C/C(=C\c1ccc(C(F)(F)F)cc1)c1cc2ccccc2[nH]1 as the compound, how does the growth read?
The growth was 96.9% (inactive).

Which growth does the source give for c1ccc(Nc2cc(-c3cccnc3)[nH]n2)cc1 here?
The growth was 106% (inactive).
